Only some compounds are listed: those with a hit (about 0.74% of all), similar ones and a draw of the others.
C-LANA FP = inhibitors of KSHV C-LANA binding to DNA, primary screen, biochemical, fluorescence polarization, FAM-LBS DNA, MBP-C-LANA, single point; Kaposi's sarcoma herpesvirus LANA C-terminal domain (residues 932-1162) DNA binding; inhibition, % at 9 µM; 340,000 compounds, 0.078% hits; AID 504423, 2011;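 active means highest replicate inhibition at or above 60% at 9 µM, even if other replicates fall short; inactive means all replicates below 60% inhibition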;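 further: 0% = neutral control wells and 100% = 4 µM acridine orange control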
E coli Lon inh = inhibitors of E. coli Lon protease, primary screen, biochemical, fluorescence polarization; 360,000 compounds, 0.42% hits; purified E. coli Lon protease; inhibition, % at 7.94 µM; in the data active means inhibition above about 13%, passing the limit was not always enough;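 further: 0% = enzyme with probe and DMSO and 100% = no enzyme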
Target sequence (P0A9M0 whole entry, looked up): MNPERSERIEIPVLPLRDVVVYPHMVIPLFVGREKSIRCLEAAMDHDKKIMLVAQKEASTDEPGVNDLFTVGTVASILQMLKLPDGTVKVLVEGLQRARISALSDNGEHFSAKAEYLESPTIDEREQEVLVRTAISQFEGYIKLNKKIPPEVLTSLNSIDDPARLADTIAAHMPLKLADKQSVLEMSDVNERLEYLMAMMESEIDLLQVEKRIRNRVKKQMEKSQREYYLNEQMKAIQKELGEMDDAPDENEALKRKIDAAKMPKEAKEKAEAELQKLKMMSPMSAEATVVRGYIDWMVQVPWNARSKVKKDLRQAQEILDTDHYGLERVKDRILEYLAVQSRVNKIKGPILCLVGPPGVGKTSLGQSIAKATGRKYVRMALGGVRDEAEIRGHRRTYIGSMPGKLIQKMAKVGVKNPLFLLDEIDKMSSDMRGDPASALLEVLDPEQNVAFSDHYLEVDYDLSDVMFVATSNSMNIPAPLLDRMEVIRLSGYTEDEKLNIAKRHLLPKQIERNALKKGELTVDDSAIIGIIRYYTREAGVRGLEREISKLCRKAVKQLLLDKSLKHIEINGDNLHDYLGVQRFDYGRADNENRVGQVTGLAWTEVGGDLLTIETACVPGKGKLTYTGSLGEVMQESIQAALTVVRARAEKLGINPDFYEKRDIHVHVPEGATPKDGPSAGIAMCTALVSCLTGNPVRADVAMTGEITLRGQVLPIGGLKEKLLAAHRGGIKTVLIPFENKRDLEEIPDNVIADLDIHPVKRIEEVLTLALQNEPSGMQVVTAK
Keap1 Nrf2 FP = Keap1-Nrf2 protein-protein interaction inhibitors, primary screen, biochemical, fluorescence polarization, single point | 340,000 compounds, 0.15% hits | Keap1 Kelch-Nrf2 peptide fluorescence polarization, 1536-well | AID 504523, 2011 | inhibition, % at 9.4 µM | Kelch-like ECH-associated protein 1 (Homo sapiens), Q14145; in the data active means inhibition above about 12%;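 further: human Keap1 Kelch domain with fluorescein labeled Nrf2 9mer peptide probe; 0% = neutral control wells and 100% = peptide positive control; higher means more block of Keap1 binding to Nrf2 peptide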
RTF Ca sens act = cardiac RTF calcium sensitivity activators, primary screen, biochemical, IANBD-TnC fluorescence, EC20 calcium; Troponin I, cardiac muscle (Homo sapiens) + Troponin T, cardiac muscle (Homo sapiens) + …; IANBD-labeled TnC RTF fluorescence at EC20 calcium; 0% EC20 calcium, 100% full calcium; activation, % at 7.2 µM; 340,000 compounds, 0.24% hits; AID 493008, 2010;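 active means activation above the mean over all tested compounds plus 3 SD, cut at about 30% in these data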;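 further: rise in fluorescence read as greater calcium sensitivity of cardiac thin filaments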
RTF Ca sens inh = cardiac RTF calcium sensitivity inhibitors, primary screen, biochemical, IANBD-TnC fluorescence, EC70 calcium | inhibition, % at 7.15 µM | 340,000 compounds, 0.12% hits | Troponin I, cardiac muscle (Homo sapiens) + Troponin T, cardiac muscle (Homo sapiens) + … | IANBD-labeled cardiac RTF, Ca2+ fluorescence | AID 493244, 2011;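 active means inhibition above the mean inhibition of all tested compounds plus 3 SD, cut at about 17% in these data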;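 further: assay run at fixed EC70 calcium of 1.6 mM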
An asterisk follows results filed as active; i = inactive; . = no result given.

SMILES	C-LANA FP	E coli Lon inh	Keap1 Nrf2 FP	RTF Ca sens act	RTF Ca sens inh
COc1cccc(-c2cnc3c(NC(C)=O)cc(-c4ccsc4)cn23)c1	.	-25	.	.	.
Cc1ccc(S(=O)(=O)OCC(=O)Nc2ccc(C(=O)O)c(O)c2)cc1	62*	27	-5	-6	-10
CCCCC(=O)N(C)c1c(CC)nc2c(OCC(=O)N(C)C)cccn12	.	-3	.	.	.
COc1cccc(/C=C/C(=O)OCC(=O)Nc2ccc(Cl)cn2)c1	-2	14*	-5	-2	0
CCOC(=O)/C(C#N)=C\c1ccc(N2CCN(C/C=C/c3ccccc3)CC2)cc1	1	-97	-8	76*	-70
COc1ccc(OC)c(/C=c2\sc3nc(-c4cccs4)nn3c2=O)c1	24	11	11	50*	-2
COc1cccc(-c2ccc3c(c2)O[C@H](CN(C)C(=O)c2ccccc2F)[C@H](C)CN([C@H](C)CO)S3(=O)=O)c1	.	1	.	.	.
NNc1nnc2c3cc(F)ccc3n(Cc3ccccc3)c2n1	62*	1	-1	5	-11
Cc1ccc(S(=O)(=O)NC(=O)C2(C)CCN2C(=O)Cc2cccs2)nc1 (configuration not stated)	.	-6	.	.	.
Cc1ccc(-n2c(N)c(C#N)c(-c3ccccc3)c(C#N)c2=O)cc1	-1	5	-6	0	3
CCNC(=O)C1(C)CCCN(C(=O)C2(c3ccc(Cl)cc3)CCCC2)C1 (configuration not stated)	.	-2	.	.	.
Cn1nccc1NC(=O)Nc1cccc(Cl)c1Cl	-2	3	-3	61*	3
CC(C)c1ccc[n+](-c2nc([O-])sc2C=O)c1	.	7	.	.	.
OC[C@@H]1CN(Cc2cccc3ccccc23)C[C@H](n2cnc3c(NCc4ccco4)ncnc32)O1	.	0	.	.	.
Cn1cc(C2=C(c3ccc(Cl)cc3Cl)C(=O)NC2=O)c2ccccc21	10	-64	-11	47*	-50
COc1cc(NC(=O)c2sc3ncn(CC(=O)N4CCCCC4C)c(=O)c3c2C)cc(OC)c1OC (configuration not stated)	.	-6	.	.	.
COc1ccc(NC(=O)c2ccc(-c3ccc([N+](=O)[O-])cc3)o2)cc1	-1	6	3	0	-8
CCOC(=O)c1c(-c2ccc(C)cc2)csc1NC(=O)/C(C#N)=C/c1ccc(O)c(OC)c1	7	-125	7	49*	-33
Cc1ccc(NC(=S)Nc2ccc3nc(-c4ccccn4)c(-c4ccccn4)nc3c2)cc1C	5	120*	1	17	-46
COc1ccc2cc(C(=O)N/N=C/c3sc4ccccc4c3O)ccc2c1	-8	i	-20	109*	-135
N#CC1(NC(=O)COC(=O)C2=COCCO2)CCCCC1	.	-3	194*	8	-185
O=C(Nc1cccc(OC(F)(F)F)c1)C1Cc2c(-c3ccccc3Oc3ccccc3)ccnc2O1 (configuration not stated)	.	-1	.	.	.
CC1(C)CC(=O)C2=C(C1)Nc1ccccc1NC2c1ccc(F)cc1 (configuration not stated)	4	3	4	-5	-3
Cc1ccc(C)c(S(=O)(=O)Nc2cc(SCC(=O)O)c(O)c3ccccc23)c1	3	34*	61*	-2	3
C#CCN(C[C@@H]1[C@@H](OC(=O)NCc2ccco2)[C@@H](OC(=O)NCc2ccco2)CN(C(=O)OC(C)C)N1C(=O)OC(C)C)S(=O)(=O)c1ccc(C)cc1	.	0	.	.	.
SMILES	C-LANA FP	E coli Lon inh	Keap1 Nrf2 FP	RTF Ca sens act	RTF Ca sens inh
N#Cc1cc(C(=O)c2ccccc2O)cn(-c2nccs2)c1=O	25	-249	-22	62*	-78
COCCNC(=O)C1(C)CCCN(C(=O)c2ccco2)C1 (configuration not stated)	.	7	.	.	.
CC(=O)Nc1ccc(C(=O)N2CCCC(c3cc(C(=O)NCc4ccc(F)cc4)no3)C2)cc1 (configuration not stated)	.	1	.	.	.
Cc1ccc(C(O)c2ncc(-c3ccc(F)cc3)[nH]2)cc1F (configuration not stated)	.	-5	.	.	.
COC(=O)C1=C(C(=O)OC)C(C(=O)OC)N2C=CC=CC2=C1C(=O)OC (configuration not stated)	.	-5	.	.	.
N#C/C(=C\c1ccccn1)c1nc2ccccc2s1	-8	-86	-14	60*	-59
O=S(=O)(O)c1cc(O)c2cc(Nc3ccccc3)ccc2c1	93*	17	0	-13	16
Cc1ccnc(N/C=C(\C#N)c2nc(-c3cccc(Br)c3)cs2)c1	1	-142	-5	95*	-156
COc1ccccc1C(=O)NN(C)C1=NS(=O)(=O)c2ccccc21	2	-11	2	60*	-2
O=C(OCC1CCC=CO1)C1CCC=CO1 (configuration not stated)	1	-6	-9	-12	8
O=C1c2ccccc2NC(c2cn[nH]c2-c2ccccc2)N1O (configuration not stated)	-1	-16	4	5	-10
COc1cccc(/C=C(/C#N)c2nc3ccccc3[nH]2)c1OC(C)C(=O)O (configuration not stated)	-2	-14	3	35*	-1
C/C(=N\NC(=O)c1cc2c(s1)CCC(C)C2)c1ccc[nH]1 (configuration not stated)	29	-15	-145	37*	-29
Cc1nnc(SCC2=C(C(=O)O)N3C(=O)C(NC(=O)COc4ccccc4)C3SC2)s1 (configuration not stated)	2	-1	-4	3	-1
CN1C(=CC=C2C=C(I)C(=O)C(I)=C2)C(C)(C)c2ccccc21	2	0	-2	92*	-33
COc1ccc(-n2nc3c(N4CCC(C(=O)N5CCC(C)CC5)CC4)nnc(C)c3c2C)cc1	-4	-300	-65	32*	-45
Cc1cc(C)nc(SCC(=O)NC(=O)c2ccccc2O)n1	1	-6	-28	39*	-6
N#Cc1ccccc1S(=O)(=O)N1CCN(C(=O)CN(Cc2ccco2)Cc2cccs2)CC1	.	-1	.	.	.
COCCNC(=O)/C(C#N)=C/c1ccc(N2CCOCC2)o1	-38	i	-132	61*	-54
